From PubChem BioAssay (Tox21) come the findings set out here.

The nature of test [1]: qHTS RealTime-Glo MT Cell Viability Assay in HEK293 cells - 16 hour (AID 1224872). Further: top concentration of the series differs between compounds; nearly all actives have a fitted effect of over 50% in size. In short, it runs like this: (§1)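 Reads taken at 0, 8, 16, 24, 32 and 40 h from the same wells. HEK293 cells (600/well) carried RealTime-Glo reagents from seeding, with compound added after a 5 h settle at 37 C.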
The nature of test [2]: qHTS RealTime-Glo MT Cell Viability Assay in HepG2 cells - 8 hour (AID 1224873). Further: nearly all actives have a fitted effect of over 55% in size. The procedure, abridged:
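Real-time viability: cells seeded at 600 per well together with NanoLuc and cell-permeant prosubstrate, compounds added after 5 h incubation. Luminescence tracked at 0, 8, 16, 24, 32 and 40 h of exposure.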

The nature of test [3]: qHTS RealTime-Glo MT Cell Viability Assay in HEK293 cells - 40 hour (AID 1224874). Further: nearly all actives have a fitted effect of over 50% in size. Further: potency means the concentration at half of the fitted maximal effect. As to conditions: RealTime-Glo luminescence; max response: stronger effect = lower value. The procedure, abridged:
(§2)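 600 HEK293 cells per well, dispensed already mixed with RealTime-Glo MT reagents. Compound dosing came 5 h later. The same wells were read for luminescence at 0, 8, 16, 24, 32 and 40 h of exposure at 37 C.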
In general terms: In qHTS, concentration-response curves come from the screen itself.

Test [4] is described as follows: A CellTox Green Cytotoxicity Assay to monitor cytotoxicity in HEK293 cells - 24 hour (AID 1224875). Further: series mostly up to about 77 µM; nearly all actives have a fitted effect of over 45% in size. In short, it runs like this: (§3)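 Dead-cell fluorescence measured kinetically: asymmetric cyanine dye, HEK293, 600 cells/well, 5 h settle, 23 nL cpd/DMSO, 37 C, reads 0–40 h every 8 h.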
The nature of test [5]: A CellTox Green Cytotoxicity Assay to monitor cytotoxicity in HepG2 cells - 16 hour (AID 1224876). Further: nearly all actives have a fitted effect of over 45% in size. In short, it runs like this: (§4)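 First, HepG2 cells (600/well) mixed with reagent were plated; second, after 5 h at 37 C they received compounds via pintool; third, fluorescence was measured at 0 h through 40 h at 8 h intervals.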
A short description of test [6]: qHTS RealTime-Glo MT Cell Viability Assay in HepG2 cells - 32 hour (AID 1224877). Further: nearly all actives have a fitted effect of over 55% in size. The procedure, abridged:
(§5)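 HepG2 suspension premixed with RealTime-Glo reagents is plated at 600 cells per well and left 5 h at 37 C/5% CO2. Compounds in DMSO then go in, and bioluminescence reflecting viable cell number is recorded over 40 h.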

Test [7] can be described thus: qHTS RealTime-Glo MT Cell Viability Assay in HEK293 cells - 0 hour (AID 1224880). Further: top concentration of the series differs between compounds; nearly all actives have a fitted effect of over 45% in size. In short, it runs like this: as §2
The nature of test [8]: A CellTox Green Cytotoxicity Assay to monitor cytotoxicity in HEK293 cells - 32 hour (AID 1224881). Further: nearly all actives have a fitted effect of over 40% in size. The procedure, abridged:
as §3

Test [9] in a line: A CellTox Green Cytotoxicity Assay to monitor cytotoxicity in HepG2 cells - 0 hour (AID 1224882). Further: nearly all actives have a fitted effect of over 35% in size. The procedure, abridged:
as §4

Test [10] in a line: A CellTox Green Cytotoxicity Assay to monitor cytotoxicity in HepG2 cells - 32 hour (AID 1224883). Further: nearly all actives have a fitted effect of over 50% in size. Further: potency means the concentration at half of the fitted maximal effect. The procedure, abridged:
as §4

Test [11] in a line: A CellTox Green Cytotoxicity Assay to monitor cytotoxicity in HEK293 cells - 8 hour (AID 1224884). Further: nearly all actives have a fitted effect of over 35% in size. The procedure, abridged: as §3
Test [12] in a line: qHTS RealTime-Glo MT Cell Viability Assay in HepG2 cells - 16 hour (AID 1224885). Further: nearly all actives have a fitted effect of over 50% in size. The procedure, abridged: as §5
Test [13] is described as follows: qHTS RealTime-Glo MT Cell Viability Assay in HEK293 cells - 24 hour (AID 1224886). The procedure, abridged:
as §1

Test [14] in a line: qHTS RealTime-Glo MT Cell Viability Assay in HEK293 cells - 8 hour (AID 1224887). In short, it runs like this:
as §2

Test [15] is described as follows: qHTS RealTime-Glo MT Cell Viability Assay in HepG2 cells - 0 hour (AID 1224889). Further: nearly all actives have a fitted effect of over 50% in size. In short, it runs like this: as §5
The nature of test [16]: A CellTox Green Cytotoxicity Assay to monitor cytotoxicity in HepG2 cells - 8 hour (AID 1224890). Further: nearly all actives have a fitted effect of over 45% in size. The procedure, abridged: as §4
Test [17] is described as follows: qHTS assay to identify small molecule antagonists of the estrogen receptor alpha (ER-alpha) signaling pathway using the BG1 cell line in the presence of 0.1 nM 17-beta-estradiol - cell viability counter screen (AID 1259241). Further: nearly all actives have a fitted effect of over 40% in size. In short, it runs like this:
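Cells were plated and left 24 hr, compounds in DMSO were pinned in, 17beta-estradiol was added to 0.1 nM final, and after 22 hr CellTiter-Fluor reagent was added for 30 min before fluorescence was read.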

Test [18] is described as follows: A CellTox Green Cytotoxicity Assay to monitor cytotoxicity in HepG2 cells - 40 hour (AID 1224879). Further: nearly all actives have a fitted effect of over 40% in size. Further: potency means the concentration at half of the fitted maximal effect. In short, it runs like this:
as §4

Test [19] can be described thus: A CellTox Green Cytotoxicity Assay to monitor cytotoxicity in HEK293 cells - 16 hour (AID 1224888). Further: nearly all actives have a fitted effect of over 35% in size. The procedure, abridged:
as §3

Test [20] is described as follows: A CellTox Green Cytotoxicity Assay to monitor cytotoxicity in HepG2 cells - 24 hour (AID 1224878). Further: nearly all actives have a fitted effect of over 45% in size. Further: potency means the concentration at half of the fitted maximal effect. The procedure, abridged: as §4

Several values for one entry are separate records, joined by “and”; a condition that tells them apart may be missing. Equal values may be shown once. Inconclusive results are not listed. More than one record can exist for a structure, and the calls need not agree. Activity calls are given as the source filed them. The call rests on the fitted dose curve; in most records, active means well fitted curve in the direction sought with a large enough effect in the repeat runs; inconclusive means weak or mixed curves; inactive means no such curve, though single readings can be large; an effect the other way counts as inactive or inconclusive.
On the % scale 0 is the no-effect control and ±100 the full control effect.

In the case of `Nc1cc(Cl)cc(Cl)c1`, the compound was called inactive in [1], in test [2], in test [6], in test [7], in [12] and in test [13]. Also, the outcome in test [14], in test [15] and in [17] was inactive. The max response in test [3] is -2.18% (inactive) and 1.19% (inactive). For the same compound, the Potency entry in test [4], in [5], in test [8], in test [9], in test [10] and in [11] was “inactive” each time. Moreover, in test [16], the Potency entry was “inactive”.
Consider `NNc1ccccc1`, for which the outcome in [1], in [2], in [6], in [12], in [13] and in test [14] was inactive. Besides, the compound was called inactive in test [15] and in test [17]. In addition, the max response in test [3] was 3.45% (inactive) [middle of 5 runs]. For the same compound, the Potency result in test [4], in [5], in test [18], in test [8], in test [9] and in [10] was “inactive” each time. In addition, the Potency entry in test [19] and in test [16] was “inactive” in each case.
Consider `CCOc1ccc(N)cc1`, for which the compound was called inactive in [1], in test [2], in [6], in test [7], in test [12] and in test [13]. In addition, the call in test [14], in test [15] and in [17] was inactive. Further, in test [3], the max response is 2.16% (inactive) and -1.88% (inactive). For the same compound, the Potency entry in test [4], in [5], in [20], in test [8], in [9] and in test [10] was “inactive” each time. Moreover, the Potency result in test [11], in test [19] and in [16] was “inactive” throughout.
With `Sc1ccccc1`, the result in [1], in test [2], in test [6], in test [7], in [12] and in [13] was inactive. The compound was called inactive in [14], in test [15] and in test [17]. For the same compound, the Potency was 39.4 µM (active) in test [3]; “inactive and 43.6 µM (active)” in [20]; “inactive and 43.6 µM (active)” in [18]; “inactive and 43.6 µM (active)” in [10]. Moreover, the max response in test [3] is 0.339% (inactive) and -2.23% (inactive) and -0.106% (inactive). Further, the Potency result in [5], in [8], in test [9] and in test [16] was “inactive” each time.
In the case of `Nc1cccc(Cl)c1`, the outcome in test [1], in test [2], in test [6], in test [7], in [12] and in [13] was inactive. The outcome in test [14], in test [15] and in [17] was inactive. Further, the Potency in [3] is 21.9 µM (active). Further, in test [3], the max response was 0.922% (inactive). Further, the Potency result in test [4], in test [5], in [20], in test [18], in test [8] and in test [9] was “inactive” each time. The Potency entry in test [10], in test [11], in test [19] and in test [16] was “inactive” each time.
As to `CCCCCCCCCCCCCCCCCC(=O)O`, the result in [1], in test [2], in test [6], in test [12], in test [13] and in [14] was inactive. The result in test [15] and in test [17] was inactive. For the same compound, the max response in test [3] is 2.01% (inactive) and -1.45% (inactive) and 0.984% (inactive). Besides, the Potency entry in [4], in [5], in test [20], in test [8], in test [9] and in test [10] was “inactive” each time. The Potency result in test [11], in test [19] and in [16] was “inactive” in each case.
Turning to `COc1cc(-c2ccc(N)c(OC)c2)ccc1N`, the call in [1], in test [2], in test [6], in [12], in test [13] and in [14] was inactive. Moreover, the call in [15] and in test [17] was inactive. The Potency in test [3] was 37.1 µM (active). Further, the max response in test [3] is -23.4% (inactive) and -26.2% (inactive). Also, the Potency entry in test [4], in test [5], in test [20], in test [18], in test [8] and in [9] was “inactive” each time. The Potency entry in [10], in test [19] and in test [16] was “inactive” each time.
As for `CN(C)C(=O)Cl`, the result in test [1], in test [2], in test [6], in test [7], in [12] and in test [13] was inactive. The compound was called inactive in [14], in test [15] and in [17]. The max response in test [3] is 1.46% (inactive) and 5.01% (inactive). Besides, the Potency result in test [4], in test [5], in [20], in [18], in test [8] and in test [9] was “inactive” in each case. Moreover, the Potency entry in test [10], in test [11] and in test [16] was “inactive” throughout.
For the compound `O=C(O)Cc1ccccc1`, the call in [1], in [2], in test [6], in test [12], in [13] and in [14] was inactive. The result in test [15] and in test [17] was inactive. The max response in test [3] was 21.7% (inactive) and 3.56% (inactive). For the same compound, the Potency result in test [4], in test [5], in test [20], in [18], in test [8] and in test [9] was “inactive” in each case. For the same compound, the Potency result in test [10], in test [11] and in test [16] was “inactive” in each case.
In the case of `c1ccc2c(c1)CCCC2`, the outcome in test [1], in test [2], in [6], in [7], in [12] and in test [13] was inactive. Besides, the outcome in [14], in test [15] and in test [17] was inactive. In test [3], the max response was 1.92% (inactive) and 10.6% (inactive). Further, the Potency result in test [4], in [5], in test [18], in test [8], in [9] and in [10] was “inactive” each time. For the same compound, the Potency result in test [11], in test [19] and in test [16] was “inactive” in each case.
Consider `Cl/C=C/Cl`, for which the call in test [1], in test [2], in test [6], in test [12], in test [13] and in [14] was inactive. For the same compound, the compound was classed as inactive in test [15] and in [17]. For the same compound, in [3], the max response was -5.85% (inactive) and -1.58% (inactive) and 0.395% (inactive). In addition, the Potency entry in test [4], in [5], in test [20], in test [18], in test [8] and in test [9] was “inactive” each time. The Potency entry in test [10], in [11] and in test [16] was “inactive” throughout.
In the case of `C=CCN=C=S`, the call in test [1], in [2], in test [6], in test [7], in test [12] and in test [13] was inactive. For the same compound, the compound was classed as inactive in [14], in [15] and in test [17]. Besides, the max response in test [3] was 17.8% (inactive) and 1.95% (inactive). The Potency result in test [4], in test [5], in test [20], in test [18], in [8] and in test [9] was “inactive” throughout. Moreover, the Potency entry in [10], in test [11] and in test [16] was “inactive” throughout.
Consider `Oc1ccc(Cl)cc1`, for which the result in [1], in test [2], in test [6], in test [7], in test [12] and in [13] was inactive. Also, the outcome in test [14], in test [15] and in test [17] was inactive. Also, the max response in test [3] was 3.34% (inactive) and 1.68% (inactive) and 3.82% (inactive). Besides, the Potency entry in test [4], in test [5], in [8], in test [9], in test [10] and in [16] was “inactive” in each case.
